A selection: hits, their analogues and other compounds. The true share with any hit is near 3.3%.
GSIS activator: primary screen for activators of insulin secretion dependent on glucose, INS-1E cells, GLuc reporter luminescence | INS-1E GLuc reporter insulin secretion, 2-3 h | AID 743287 | 0.61% of 370,000 active | activation, % at 16.6 µM;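 active = lowest replicate activation of at least 40%, so every replicate reaches that level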;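 also: 0% = median of neutral control wells and 100% = median of IBMX positive control wells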
ERAP1 inh: inhibitors of human ERAP1 aminopeptidase; inhibition, % at 10.7 µM; Q9NZ08; 0.15% of 340,000 active; recombinant ERAP1, Leu-AMC fluorescence, 60 min; AID 652197;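 active = mean replicate inhibition of at least 30%, or all replicates individually reaching that 30% level; inactive = mean below 30% and not every replicate reaching it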;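 also: 0% = neutral control wells and 100% = L-leucinethiol positive control wells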
SIRT5 inh: blocks human SIRT5 desuccinylation of peptide | 1.1% of 330,000 active | Purified SirT5, succinyl-peptide AMC, trypsin-coupled fluorescence | inhibition, % at 15 µM | Q9NXA8; in the data active = inhibition above about 15%
Target sequence (Q9NXA8 whole entry, looked up): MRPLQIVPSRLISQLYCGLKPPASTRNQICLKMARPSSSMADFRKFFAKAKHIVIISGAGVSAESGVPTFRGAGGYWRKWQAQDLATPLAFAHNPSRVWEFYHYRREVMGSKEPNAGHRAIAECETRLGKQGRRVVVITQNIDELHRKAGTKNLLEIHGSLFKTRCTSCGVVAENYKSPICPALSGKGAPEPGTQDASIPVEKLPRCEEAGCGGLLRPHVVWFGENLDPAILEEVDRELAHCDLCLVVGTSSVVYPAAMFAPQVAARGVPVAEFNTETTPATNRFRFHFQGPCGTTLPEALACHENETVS
FGF22 binding: shifts melting point of recombinant human FGF22 | recombinant FGF22 thermal shift, SYPRO orange fluorescence; percent of sucrose octasulfate shift, DMSO zero | activity (Tm shift, normalised), % at 9.99 µM | 1.5% of 340,000 active;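 active = mean Tm shift, scaled 0 neutral to 100 positive control, at about 1.3% or above, every replicate too, limit read from the data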
Casp6 inh: blocks human caspase-6 cleavage activity; P55212; purified caspase-6, Z-VEID-R110 cleavage fluorescence; 0.53% of 350,000 active; inhibition, % at 12.5 µM; AID 686996;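 active = mean inhibition across replicates at least about 35%, with every replicate also reaching that limit, limit read from the data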;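 also: 0% = median of neutral control wells and 100% = no fluorescence left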
Target sequence (P55212 24-179 limits assumed): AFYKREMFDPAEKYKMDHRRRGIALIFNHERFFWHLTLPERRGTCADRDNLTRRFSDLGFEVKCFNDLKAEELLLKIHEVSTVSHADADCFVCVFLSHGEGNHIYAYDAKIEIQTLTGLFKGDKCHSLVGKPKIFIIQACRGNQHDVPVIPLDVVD
Target sequence (P55212 194-293 limits assumed): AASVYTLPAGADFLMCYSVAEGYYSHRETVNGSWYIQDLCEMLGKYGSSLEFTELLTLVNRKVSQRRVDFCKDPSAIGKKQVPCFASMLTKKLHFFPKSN
* = called active by the depositor.

How did COCCNc1nc(Cl)c(C#N)s1 do in these assays?
GSIS activator: -0.8; ERAP1 inh: -2.2; SIRT5 inh: 2.9; FGF22 binding: 0.3; Casp6 inh: -2.6

How did COc1cc2cc(CN(CCCN3CCOCC3)Cc3nnnn3Cc3ccccc3)c(=O)[nH]c2cc1OC do in these assays?
GSIS activator: 6.4; ERAP1 inh: -0.9; SIRT5 inh: -0.5; FGF22 binding: -0.2; Casp6 inh: -1.9

How did COc1nc(-c2ccccc2)ccc1-c1noc(-c2cccnc2)n1 do in these assays?
GSIS activator: 70.6*

Results for O=C(Cc1c(Sc2ccccc2)c2ccccc2n1Cc1ccccc1)NCCO ?
GSIS activator: -1.5; ERAP1 inh: -2.6; SIRT5 inh: -0.5; FGF22 binding: 43.1*; Casp6 inh: 2.8

What do the screens show for `COc1ccc(-c2ccc3n(c2=O)C[C@H]2[C@H](CO)[C@@H](C(=O)N(C)C)[C@@H]3N2C(=O)c2cnccn2)cc1`?
GSIS activator: 9.2

What do the screens show for `COc1ccc(-c2ccc3c(c2)O[C@@H](CN(C)CC2CCOCC2)[C@@H](C)CN([C@H](C)CO)S3(=O)=O)cc1`?
GSIS activator: 7.9; ERAP1 inh: -1.3; SIRT5 inh: -0.6; FGF22 binding: 0.2; Casp6 inh: -0.5

How did CCCCOc1ccc(SCCCN2CCOCC2)cc1 do in these assays?
GSIS activator: 57.8*; ERAP1 inh: -1.5; SIRT5 inh: -0.3; FGF22 binding: -0.2; Casp6 inh: -2.9

How did CCOc1ccc(Nc2oc(-c3ccc(Cl)cc3)nc2C#N)cc1 do in these assays?
GSIS activator: 73.3*

Results for C(=N\Nc1nc(-c2ccccc2)cs1)/c1cccnc1 ?
GSIS activator: -10.3

Results for Cc1nn(-c2ccccc2)c(N2CCCC2)c1/C=N/NC(=S)Nc1ccc(F)cc1 ?
GSIS activator: 74.5*; ERAP1 inh: -0.9; SIRT5 inh: 1.6; FGF22 binding: 0.7; Casp6 inh: -2.1

How did COc1ccc(N2C(=O)C(CC(=O)Nc3ccccc3)N(CCc3ccc(OC)c(OC)c3)C2=O)cc1 (configuration not stated) do in these assays?
GSIS activator: -11.0; ERAP1 inh: 5.2; SIRT5 inh: -1.6; FGF22 binding: 44.2*; Casp6 inh: -1.6

What do the screens show for `O=C(CSc1nc2ccccc2c(=O)[nH]1)Nc1ccc(C(=O)O)cc1`?
GSIS activator: -5.0; ERAP1 inh: -17.0; SIRT5 inh: -0.8; FGF22 binding: -0.1; Casp6 inh: 37.5*

Results for CCOC(=O)c1ccc(NC(=O)c2c(NC(=O)CCC(=O)O)sc3c2CCCCC3)cc1 ?
GSIS activator: -11.8; ERAP1 inh: 12.8; SIRT5 inh: 0.8; FGF22 binding: 43.7*; Casp6 inh: 17.3

Results for N#Cc1c(NC(=O)c2ccccc2Cl)n(Cc2ccccc2)c2nc3ccccc3nc12 ?
GSIS activator: -31.0; ERAP1 inh: -2.0; SIRT5 inh: -3.1; FGF22 binding: 0.5; Casp6 inh: 100.0*

How did O=C(O)CC1=C(Nc2ccccc2)C(=O)N(c2ccccc2)C1c1ccc(F)cc1 (configuration not stated) do in these assays?
GSIS activator: -3.4; ERAP1 inh: -1.3; SIRT5 inh: -4.2; FGF22 binding: 43.3*; Casp6 inh: -1.0

How did O=c1c2ccccc2sn1-c1cccc(Cl)c1 do in these assays?
GSIS activator: -17.7; SIRT5 inh: 0.5; FGF22 binding: 0.1; Casp6 inh: -0.1

What do the screens show for `Cc1c(NC(=S)N/C(=N/S(=O)(=O)c2ccc(Cl)cc2)c2ccccc2)c(=O)n(-c2ccccc2)n1C`?
ERAP1 inh: 4.4; SIRT5 inh: -4.6; FGF22 binding: -0.3; Casp6 inh: 2.5

How did Cc1noc(C)c1NC(=O)N(C)C[C@@H]1Oc2c(NC(=O)Nc3cccc4ccccc34)cccc2C(=O)N([C@@H](C)CO)C[C@H]1C do in these assays?
GSIS activator: -2.7; ERAP1 inh: 0.0; SIRT5 inh: 3.0; FGF22 binding: -0.4; Casp6 inh: 6.9

How did O=C(C[C@H]1C=C[C@@H](NC(=O)Nc2cc(F)ccc2F)[C@@H](CO)O1)NCCCN1CCOCC1 do in these assays?
GSIS activator: 8.5; ERAP1 inh: 1.6; SIRT5 inh: -0.3; FGF22 binding: 0.0; Casp6 inh: -2.7

Results for C[C@H](CO)N1C[C@H](C)[C@H](CN(C)Cc2ccc(Oc3ccccc3)cc2)OCc2ccccc2-c2c(n(C)c3ccccc23)C1=O ?
GSIS activator: -7.9; ERAP1 inh: -0.8; SIRT5 inh: 5.3; FGF22 binding: -0.2; Casp6 inh: 2.5

Results for COc1ccc(C(=O)CSc2nnc(CN3CCCC3)n2-c2ccc(F)cc2)c(OC)c1 ?
GSIS activator: -2.6; ERAP1 inh: -2.5; SIRT5 inh: 1.7; FGF22 binding: 43.6*; Casp6 inh: -0.6

Results for CC(=O)Nc1ccc(SC(Sc2ccc(NC(C)=O)cc2)c2ccccc2)cc1 ?
GSIS activator: 8.4; ERAP1 inh: 7.8; SIRT5 inh: -1.5; FGF22 binding: 1.4*; Casp6 inh: 0.0

Results for CN(C)c1ccc2c(c1)[C@H]1C[C@@H](CC(=O)NCc3ccc(Cl)cc3)O[C@@H](CO)[C@H]1O2 ?
GSIS activator: -3.6; ERAP1 inh: -6.5; FGF22 binding: -1.4; Casp6 inh: -8.1

How did COc1cc(/C(C)=N\NC(=O)CSc2nc3ccccc3n2C)ccc1O do in these assays?
GSIS activator: 41.7*; ERAP1 inh: 3.8; SIRT5 inh: 2.7; FGF22 binding: 0.4; Casp6 inh: -0.6
